This note sets out measurements from ChEMBL document CHEMBL3433997, “St. Jude Leishmania screening dataset” (2016).

One may read the inhibition as the change of the read-out against control, counted positive when it falls.

Common to all, as to type: functional
Assay [1] deals with Solute carrier family 2, facilitated glucose transporter member 1 (Homo sapiens) (UniProt P11166). Put plainly: ST_JUDE_LEISH: Cytotoxicity at 2uM final concentration against transgenic Leishmania Mexicana promastigotes LmGLUT1 that are glucose transport deficient and complemented with the human glucose transporter GLUT1. Activity is measured by DNA content using SYBR green in vitro.
Sequence of Solute carrier family 2, facilitated glucose transporter member 1 (Homo sapiens) (P11166 whole entry): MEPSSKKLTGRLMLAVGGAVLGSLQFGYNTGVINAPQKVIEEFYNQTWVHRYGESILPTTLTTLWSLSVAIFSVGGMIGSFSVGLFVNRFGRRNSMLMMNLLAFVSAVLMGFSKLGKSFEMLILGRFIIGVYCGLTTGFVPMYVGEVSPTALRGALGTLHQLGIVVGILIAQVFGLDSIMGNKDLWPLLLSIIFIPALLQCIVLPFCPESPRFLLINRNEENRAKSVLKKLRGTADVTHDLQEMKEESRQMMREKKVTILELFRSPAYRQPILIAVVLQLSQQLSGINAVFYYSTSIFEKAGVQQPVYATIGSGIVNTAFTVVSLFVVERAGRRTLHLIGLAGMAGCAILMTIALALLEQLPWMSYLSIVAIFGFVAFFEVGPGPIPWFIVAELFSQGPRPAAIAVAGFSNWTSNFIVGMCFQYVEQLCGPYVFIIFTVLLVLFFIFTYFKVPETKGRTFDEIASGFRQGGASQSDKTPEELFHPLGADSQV

In assay [2] the target is Hexose transporter 1 (Plasmodium falciparum) (UniProt O97467). Nature of the assay: ST_JUDE_LEISH: Cytotoxicity at 2uM final concentration against transgenic Leishmania Mexicana promastigotes LmPfHT that are glucose transport deficient and complemented with the Plasmodium falciparum hexose transporter. Activity is measured by DNA content using SYBR green in vitro.
For assay [3], the target named is Glucose transporter (Leishmania mexicana) (UniProt O61059). Put plainly: ST_JUDE_LEISH: Cytotoxicity at 2uM final concentration against transgenic Leishmania Mexicana promastigotes LmGT2 that are glucose transport deficient and complemented with the L. Mexicana glucose transporter 2. Activity is measured by DNA content using SYBR green in vitro.

As to `CCCC(C)Nc1nc(C)cc(N[C@@H](CC(C)C)C(=O)Nc2ccc(OC)cc2)n1` (some centres not stated), the inhibition in assay [1] was found to be 3.3%; in assay [2] it was 3.9%; in assay [3] it was 1.36%.

In the case of `CCCCCCN1CCCN(Cc2cccc(NC(=O)c3cc4ccccc4s3)c2)CC1`, the inhibition in assay [1] was determined as 2.73%; in assay [2], 3.42%; in assay [3], 0.46%.

In the case of `CC1CCN(C(=O)CSc2nc(-c3ccc(C(C)C)cc3)no2)CC1`, the values for the inhibition in assay [1], in assay [2] and in assay [3] were 7.2%, 9.21% and 6.14%, respectively.

Take `COc1ccc2nccc([C@@H](O)CN3CCC(NCc4cnc5snnc5c4)C(F)C3)c2c1` (some centres not stated): the results for the inhibition in assay [1], in assay [2] and in assay [3] were 0.43%, 1.51% and 2.93%, respectively.

As to `CC(C)CNC(=O)c1ccnc(-c2ccc(CNC3Cc4ccccc4C3)cc2)c1`, the inhibition was -0.85% in assay [1], -0.27% in assay [2] and -1.63% in assay [3].

Turning to `COc1cc2nc(Nc3ccc(Oc4ccccc4)cc3)nc(Nc3ccc(Oc4ccccc4)cc3)c2cc1OC`, the inhibition came out at 6.52% in assay [1], 3.92% in assay [2] and 6.04% in assay [3].

With `CCCCCCCN(CCCCCCC)CCCC(=O)Nc1ccnc2ccc(OC)cc12`, the results for the inhibition in assay [1], in assay [2] and in assay [3] were 1.2%, 1.31% and -1.2%, respectively.

`CCCC(=O)Nc1ccc(OCCCCN(CC(C)(C)C)c2ccc(C#N)c(C(F)(F)F)c2)cc1`: the inhibition in assay [1] was 1.48%; in assay [2] it was 1.02%; in assay [3] it was 0.8%.

Regarding `CCC(CCON1C(N)=NC(N)=NC1(C)C)c1ccc(Cl)c(Cl)c1` (configuration not stated), the inhibition is 3.2% in assay [1], 3.06% in assay [2] and 3.3% in assay [3].

Regarding `CN(C)CCCOc1cccc(NC(=O)Nc2ccc(-c3ccccc3)cc2)c1`, the inhibition in assay [1] was -1.01%; in assay [2], -1.23%; in assay [3], -3.41%.

Regarding `Nc1ccc(-c2cc(Cl)cc(Cl)c2)cc1-c1cc2ccccc2[nH]1`, the inhibition in assay [1] was 2.84%; in assay [2], 1.08%; in assay [3], -0.38%.

`O=C(/C=C/c1ccc(F)c(Br)c1)NCCCCCN1CCC(c2c[nH]c3ccccc23)CC1`: the inhibition was 1.88% in assay [1], 0.52% in assay [2] and -1.08% in assay [3].

In the case of `CCCCCOc1c(CCC)cc(Cc2cnc(N)nc2N)cc1CCC`, the figures for the inhibition in assay [1], in assay [2] and in assay [3] were 14.7%, 12.3% and 4.12%, respectively.

For `O=C(/C=C/c1ccc(Cl)c(Cl)c1)NCCCCCN1CCC(NC(=O)Nc2ccc(F)c(F)c2)CC1`, the inhibition was -1.34% in assay [1], -0.67% in assay [2] and -2.11% in assay [3].

For the compound `CCC(C)c1ccc(-n2c(Nc3ccccc3)nc3cc(S(N)(=O)=O)ccc32)cc1` (configuration not stated), the results for the inhibition in assay [1], in assay [2] and in assay [3] were 12.3%, 6.89% and 5.77%, respectively.

Consider `O=C(NC1CCC(CCN2Cc3cccc(C(F)(F)F)c3C2)CC1)c1cccc(-c2cccnc2)c1` (configuration not stated), for which the inhibition in assay [1] came out at 3.38%; in assay [2] it was 1.73%; in assay [3], 2.16%.

For the compound `COc1ccc(-c2cccc(NC(=O)c3ccc(Cl)cc3)c2)cc1CN1CCCC1`, the inhibition stood at 11.3% in assay [1], 9.27% in assay [2] and 5.55% in assay [3].

Take `O=C(Nc1ccc(Cl)cc1)Nc1ccc(Cn2ncc(N3CCCNCC3)c(Cl)c2=O)cc1`: the inhibition in assay [1] worked out at 2.02%; in assay [2] it was 5.96%; in assay [3], 2.56%.

On to `CCN(CC)CCON=Cc1cc(C)c2[nH]c3ccc(OCc4ccccc4)cc3c2c1C`, for which the inhibition in assay [1] is -1.13%; in assay [2] it was 0.92%; in assay [3], -2.27%.

In the case of `COc1cc2nc(N3CCC(CCCC4CCNCC4)CC3)nc(NCc3ccccn3)c2cc1OC`, the inhibition in assay [1] came to 73.5%; in assay [2] it was 68.6%; in assay [3], 57.1%.

With `CCNc1cc(C(=O)N[C@@H](Cc2ccccc2)[C@H](O)CNCCCc2ccc(OC)cc2)cc(N2CCCC2=O)c1`, the inhibition in assay [1] was determined as 0.4%; in assay [2] it was 0.76%; in assay [3], 1.05%.

As to `Cc1cc(=NN=Cc2cccc(F)c2)c2cc(F)ccc2[nH]1`, the inhibition in assay [1] turned out to be 8.18%; in assay [2], 9.63%; in assay [3] it was 4.81%.

Consider `CC(=O)Nc1ccc(CN(Cc2ccc(F)cc2)Cc2cccc(Oc3ccccc3)c2)cc1`, for which the inhibition in assay [1] came to 3.19%; in assay [2], 1.73%; in assay [3], 0.56%.

Consider `NCCCOc1cnc(-c2ccccc2)c2nc(-c3nonc3N)n(CCc3ccccc3)c12`, for which the results for the inhibition in assay [1], in assay [2] and in assay [3] were 4.6%, 2% and 1.33%, respectively.

`N#Cc1ccc(N2CCN(Cc3cccc(-c4ccc(-c5nc6cc(C(F)(F)F)ccc6[nH]5)cc4)c3)CC2)nc1`: the inhibition was found to be 4.01% in assay [1], 6.49% in assay [2] and 0.17% in assay [3].

In the case of `O=C(Nc1ccc2c(c1)CCC2)N[C@H]1CCN(Cc2ccc(OCCCN3CCCCC3)cc2)C1`, the results for the inhibition in assay [1], in assay [2] and in assay [3] were 1.25%, 2.37% and 2.47%, respectively.

In the case of `COc1cc2c(Nc3ccc(NC(=O)c4ccccc4)cc3)ncnc2cc1OCCCN1CCOCC1`, the inhibition in assay [1] worked out at 3.25%; in assay [2], 3.13%; in assay [3] it was 4.08%.

As for `CN(C)c1nc(NN=Cc2cc(Cl)ccc2O)nc(Nc2ccc(F)cc2)n1`, the inhibition in assay [1] was 13%; in assay [2], 11%; in assay [3], 10.9%.

In the case of `O=C(Nc1ccsc1)Nc1cccc(-c2cccc(-c3nc4cc(F)ccc4[nH]3)c2)c1`, the inhibition was 2.33% in assay [1], 2.8% in assay [2] and -5.19% in assay [3].

With `COc1cc(-c2nc(-c3ccccc3)c(-c3ccccc3)[nH]2)cc(OC)c1O`, the inhibition in assay [1] is -0.19%; in assay [2] it was -0.87%; in assay [3], -1.53%.

`CCCC1N=C(N)N=C(N)N1c1ccc(Cl)cc1` (configuration not stated): the results for the inhibition in assay [1], in assay [2] and in assay [3] were 2%, 2.02% and 2.31%, respectively.

In the case of `NCc1ccc(-c2ccccc2CNC2CCN(Cc3ccccc3)CC2)cc1`, the inhibition stood at 2.4% in assay [1], 2.46% in assay [2] and 1.44% in assay [3].

`CCc1cc2c(Sc3nnc(N)s3)ncnc2s1`: the inhibition in assay [1] was 2.44%; in assay [2], 0.05%; in assay [3], -5.69%.

`Cc1cc(=O)[nH]c(-n2nc(C)cc2NC(=O)C2(c3ccc(Cl)cc3)CCCC2)n1`: the results for the inhibition in assay [1], in assay [2] and in assay [3] were 61.6%, 66.3% and 53.5%, respectively.

With `Nc1ncc(-c2cc3ccccc3o2)c(N)n1`, the inhibition was 3.02% in assay [1], 2.51% in assay [2] and -0.11% in assay [3].

Take `O=c1[nH]ccc2nc(N[C@@H]3CCNC3)nc(Nc3cc(Cl)cc(Cl)c3)c12`: the inhibition in assay [1] is 7.56%; in assay [2] it was 8.18%; in assay [3], 9.4%.

For `Cc1sc2ncnc(Sc3nc4ccccc4[nH]3)c2c1C`, the results for the inhibition in assay [1], in assay [2] and in assay [3] were 5.47%, 8.07% and 3.58%, respectively.

Consider `Cc1ccccc1OCC(O)CN1CCC(C2CCN(CC(O)COc3ccccc3C)CC2)CC1` (configuration not stated), for which the inhibition in assay [1] amounted to 2.25%; in assay [2], 2%; in assay [3], 2.28%.

For the compound `CC(C)(C)OC(=O)/C=C(\C(=O)OCc1ccc([N+](=O)[O-])cc1)c1csc(NC(c2ccccc2)(c2ccccc2)c2ccccc2)n1`, the figures for the inhibition in assay [1], in assay [2] and in assay [3] were 4.04%, 4.55% and 3.64%, respectively.

For the compound `CN1CCN(CC(O)CNC(=O)Nc2ccc(Cl)cc2)CC1` (configuration not stated), the figures for the inhibition in assay [1], in assay [2] and in assay [3] were 5.3%, 5.03% and 2.94%, respectively.

As for `CCCCOc1cc(C)nc2ccc(NC(=O)COCC(=O)Nc3ccc4nc(C)cc(OCCCC)c4c3)cc12`, the figures for the inhibition in assay [1], in assay [2] and in assay [3] were 14.9%, 13.7% and 11.2%, respectively.

As for `O=S(=O)(NCCN1CCCC1)c1cccc(-c2ccc(CNCc3ccccc3)cc2)c1`, the inhibition in assay [1] was 5.11%; in assay [2] it was 2.05%; in assay [3] it was 2.83%.

For the compound `COc1c(C2CCN(CCCCNC(=O)c3ccc(-c4ccc(NC(=O)C(F)(F)F)cc4)cc3)CC2)ccc2c1CCCC2`, the inhibition in assay [1] is 1.22%; in assay [2] it was 4.26%; in assay [3], 0.3%.

Turning to `COc1cccc(CCc2cccc(CNC(C)=O)c2)c1`, the inhibition in assay [1] is 5.81%; in assay [2], 4.65%; in assay [3], 5.68%.

Regarding `O=C(Nc1ccc(Cl)cc1)Nc1ccc(-c2csc(-c3nc4ccccc4[nH]3)c2)cc1`, the results for the inhibition in assay [1], in assay [2] and in assay [3] were 0.59%, 1.1% and 0.83%, respectively.

As to `O=C(c1ccccc1)N(Cc1ccccc1-c1ccc(CNCCc2ccccc2)cc1)C1CCN(Cc2ccccc2)CC1`, the inhibition in assay [1] was determined as 12.2%; in assay [2], 10.8%; in assay [3] it was 14.7%.

With `O=c1cc(NCCCNCc2ccc(C(F)(F)F)s2)[nH]c2ccccc12`, the inhibition in assay [1] is -0.41%; in assay [2], 0.6%; in assay [3] it was 0.9%.

As for `CN(C)CCCN1CCN(Cc2ccc(-c3ccc(-c4nc5ccccc5[nH]4)s3)cc2)CC1`, the inhibition in assay [1] stood at 11.2%; in assay [2] it was 8.38%; in assay [3], 12.1%.

`CC(=O)N1c2ccccc2C(C)=CC1(C)C`: the inhibition in assay [1] is -0.17%; in assay [2], -0.45%; in assay [3] it was -1.02%.
